Assay results taken from article PMC5540273 (PLoS ONE, 2017).
Like-named read-outs stand apart in the source and are kept apart here.

Experiments:
FYN = details: concentration: 1 μM, replicates: in singlicate; n = 1
GAK = details: concentration: 1 μM, replicates: in singlicate; n = 1
GCN2(Kin.Dom.2,S808G) = system: T1, GCN2(Kin.Dom.2,S808G); details: concentration: 1 μM, replicates: in singlicate; n = 1
T1 construct: gene EIF2AK4

GRK1 = details: concentration: 1 μM, replicates: in singlicate; n = 1
GRK2 = system: T2, GRK2; details: concentration: 1 μM, replicates: in singlicate; n = 1
T2 construct: gene ADRBK1

GRK3 = system: T3, GRK3; details: concentration: 1 μM, replicates: in singlicate; n = 1
T3 construct: gene ADRBK2

GRK4 = details: concentration: 1 μM, replicates: in singlicate; n = 1
GRK7 = details: concentration: 1 μM, replicates: in singlicate; n = 1
GSK3A = details: concentration: 1 μM, replicates: in singlicate; n = 1
GSK3B = details: n = 1
[1] = concentration: 1 μM, replicates: in singlicate
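Note: KINOMEscan kinase panel screen.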

Row | SMILES | %Inh (FYN) [%] | %Inh (GAK) [%] | %Inh (GCN2(Kin.Dom.2,S808G)) [%] | %Inh (GRK1) [%] | %Inh (GRK2) [%] | %Inh (GRK3) [%] | %Inh (GRK4) [%] | %Inh (GRK7) [%] | %Inh (GSK3A) [%] | %Inh (GSK3B; [1]) [%] | %Inh (GSK3B; 1 µM) [%]
1 | COC(=O)Nc1nc2ccc(Oc3ccc(NC(=O)Nc4cc(C(F)(F)F)ccc4F)cc3)cc2[nH]1.Cl [GW654607] | 54 | 0 | 6 | 0 | 0 | 0 | 11 | 0 | 4 | 9 | –
2 | CN(C)c1ncnc2nc[nH]c12 [SKF-31736] | 0 | 0 | 0 | 43 | 0 | 0 | 38 | 0 | 1 | 28 | –
3 | Cl.N#CCc1ccc(Nc2nccc(Nc3ccc(Oc4ccccc4)cc3)n2)cc1 [GW639905] | 74 | 31 | 36 | 0 | 0 | 45 | 0 | 0 | 0 | 8 | –
4 | COC(=O)Nc1nc2cc(Oc3ccc(NC(=O)Nc4cccc(SC)c4)cc3)ccc2[nH]1.Cl [GW697999] | 19 | 21 | 9 | 0 | 0 | 57 | 0 | 0 | 0 | 0 | –
5 | CCOc1nccc(-c2c(-c3ccc(F)cc3)ncn2C2CCNCC2)n1 [SB-249175] | 6 | 8 | 40 | 11 | 3 | 0 | 15 | 14 | 0 | 49 | –
6 | CC(C)c1nc(-c2ccc(F)c(NS(=O)(=O)c3c(F)cccc3F)c2)c(-c2ccnc(Nc3ccc(N4CCOCC4)nc3)n2)s1 [GSK1804250] | 95.9 | 92.1 | 100 | 0 | 6 | 7 | 9 | 0 | 40 | 23 | –
7 | Fc1cc(Cl)ccc1Nc1ccnc2cc(-c3ccc(CN4CCSCC4)o3)ccc12 [GW560106] | 90.5 | 84 | 0 | 0 | 0 | 32 | 3 | 0 | 22 | 0 | –
8 | CCn1c(-c2nonc2N)nc2c(-c3ccccc3)ncc(OCCCN)c21.O=C(O)C(F)(F)F.O=C(O)C(F)(F)F [GSK260205] | 0 | 83 | 0 | 0 | 0 | 63 | 0 | 0 | 15 | 17 | –
9 | Cn1cc(-c2cnc(N)c3c(-c4ccc5c(c4)CCN5C(=O)Cc4ccccc4)csc23)cn1 [GSK2593074] | 25 | 11 | 91.2 | 0 | 0 | 0 | 7 | 6 | 5 | 0 | –
10 | COc1ccc(C)c(Nc2ccnc(Nc3ccc(-c4cnc[nH]4)cc3)n2)c1.Cl [GW784041] | 56 | 52 | 100 | 0 | 0 | 0 | 27 | 15 | 32 | 0 | –
11 | Fc1cc(Cl)ccc1Nc1ccnc2cc(-c3ccc(CN4CCOCC4)o3)ccc12 [GW560109] | 90.9 | 84 | 13 | 5 | 0 | 46 | 2 | 0 | 1 | 24 | –
12 | O=C(Nc1n[nH]c2nc(-c3ccccc3O)ccc12)C1CC1 [SB-711880] | 0 | 0 | 26 | 49 | 0 | 0 | 28 | 12 | 87 | – | 53
13 | Cc1ccc(O)cc1Nc1ccnc2cc(-c3ccc(CN4CCCCC4)o3)ccc12 [GW557777] | 99.7 | 99.6 | 0 | 0 | 0 | 0 | 13 | 0 | 0 | 0 | –
14 | CN1CCN(Cc2ccc(NC(=O)Nc3ccc(N(C)c4ccnc(Nc5ccc(CS(C)(=O)=O)cc5)n4)cc3)cc2)CC1.Cl [GW827654] | 40 | 36 | 17 | 9 | 27 | 21 | 86 | 3 | 4 | 32 | –
15 | O=C(Nc1n[nH]c2nc(-c3ccccc3)ccc12)C1CC1 [SB-708999] | 0 | 17 | 0 | 10 | 0 | 28 | 9 | 0 | 77 | – | 12
16 | O=C(Nc1n[nH]c2cc(-c3cccs3)ccc12)C1CC1 [SB-731284] | 0 | 0 | 0 | 56 | 0 | 0 | 47 | 0 | 52 | – | 57
17 | CN(C)CCNS(=O)(=O)c1ccc(-c2ccnc3[nH]ccc23)cc1 [GSK977620] | 18 | 1 | 14 | 71 | 0 | 72 | 0 | 86 | 0 | 11 | –
